Source: PubChem BioAssay (Sanford-Burnham Center for Chemical Genomics)
PPC-1+TRAIL kill: compounds killing PPC-1 cancer cells with TRAIL present, primary screen, TRAIL potentiator project, ATPLite luminescence, uHTS | PPC-1 cells + TRAIL, ATPLite viability luminescence | cell killing (% activity), % at 4 µM or 5 µM | 220,000 compounds, 0.41% hits;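 active means cell killing above 50% in the first pass at 4 µM, then a duplicate retest at 5 µM averaging 50% or more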;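 further: plate controls were cells with TRAIL plus DMSO for no effect and medium-only wells lacking cells for full effect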
SENP8 block-1: human SENP8 protease inhibitors, primary screen, biochemical, fluorescence, Nedd8 protein substrate, uHTS; recombinant SENP8; inhibition, % at 20 µM; 360,000 compounds, 0.64% hits; in the data active means inhibition mostly above about 40%, no sharp cut-off; inactive means mostly below about 27%
Target sequence (Q96LD8 whole entry, looked up): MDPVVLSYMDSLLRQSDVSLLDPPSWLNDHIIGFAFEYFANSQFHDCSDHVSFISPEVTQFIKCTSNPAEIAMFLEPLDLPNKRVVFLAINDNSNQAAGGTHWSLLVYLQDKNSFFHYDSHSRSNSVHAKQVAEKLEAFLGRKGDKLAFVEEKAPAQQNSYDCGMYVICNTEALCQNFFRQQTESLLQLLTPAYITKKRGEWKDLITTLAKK
TRAIL sens C8: viability loss with TRAIL in NB7+C8 cells, primary screen, TRAIL sensitizer project, cell-based, ATPlite luminescence. inhibition (viability loss, TRAIL sensitization), % at 10 µM. 360,000 compounds, 1% hits. AID 624354, 2012;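 active means compounds causing at least 50% loss of cell viability in the single-dose screen, relative to plate controls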
SENP6 block: SENP6 protease inhibitors, primary screen, biochemical, luminescence, uHTS | Sentrin-specific protease 6 (Homo sapiens), Q9GZR1 | Recombinant SENP6 catalytic domain, aminoluciferin luminescence | inhibition, % at 10 µM | 330,000 compounds, 1.8% hits | AID 2599, 2010;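 active means inhibition above about 50% at the single tested dose, limit read from the data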;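 further: plate controls were DMSO wells with enzyme for no effect and DMSO wells lacking enzyme for full effect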
SENP8 block-2: SENP8 protease inhibitors, primary screen, biochemical, luminescence | Sentrin-specific protease 8 (Homo sapiens), Q96LD8 | purified SENP8, Z-RLRGG-aminoluciferin cleavage | inhibition, % at 10 µM | 330,000 compounds, 1.2% hits | AID 2540, 2010; in the data active means inhibition above about 50%
SENP7 inh: SENP7 protease inhibitors, primary screen, biochemical, luminescence, uHTS; Sentrin-specific protease 7 (Homo sapiens), Q9BQF6; recombinant SENP7, Z-RLRGG-aminoluciferin luminescence, 40 min; inhibition, % at 5 µM; 330,000 compounds, 1.5% hits;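 active means inhibition above about 50% at the single test dose, limit read from the data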;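 further: plate controls were DMSO with enzyme for no effect and no enzyme buffer wells for full effect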
Target sequence (Q9BQF6 706-1050 limits assumed): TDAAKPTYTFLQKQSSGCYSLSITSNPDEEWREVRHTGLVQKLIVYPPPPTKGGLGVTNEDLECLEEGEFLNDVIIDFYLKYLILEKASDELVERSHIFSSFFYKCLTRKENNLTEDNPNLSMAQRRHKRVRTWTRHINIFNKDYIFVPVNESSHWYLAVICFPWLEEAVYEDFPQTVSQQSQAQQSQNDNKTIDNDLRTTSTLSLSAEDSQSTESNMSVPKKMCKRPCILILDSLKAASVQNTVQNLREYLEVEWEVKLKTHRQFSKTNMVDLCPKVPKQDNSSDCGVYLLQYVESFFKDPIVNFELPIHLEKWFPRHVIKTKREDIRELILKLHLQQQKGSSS
SENP8 conf: human SENP8 protease inhibitors, confirmation, biochemical, Nedd8 protein substrate, single concentration; shares compounds with SENP8 block-1; purified SENP8, Nedd8-AMC/pro-Nedd8 cleavage fluorescence, 30 min; inhibition, % at 25 µM; 1,400 compounds, 15% hits; AID 624319, 2012; in the data active means inhibition mostly above about 39%, no sharp cut-off; inactive means mostly below about 34%
* hit, by the source's call. In the library only some 3% were active in any assay of this set; here they are far more common.

`COc1ccc(-n2c(O)c(C=NCc3ccccn3)c3ccccc3c2=O)c(OC)c1` gave PPC-1+TRAIL kill 2.1, SENP8 block-1 40.6*, TRAIL sens C8 -11.4, SENP6 block -12.7, SENP8 block-2 -3.9, SENP7 inh 5.8 and SENP8 conf 27.0.
CC(C)(C)c1ccc(OCC(=O)N2CCN(C=O)CC2)cc1 was read as PPC-1+TRAIL kill 11.7, SENP8 block-1 44.1*, TRAIL sens C8 -0.7, SENP6 block 6.7, SENP8 block-2 -7.9, SENP7 inh 3.7 and SENP8 conf 13.7.
For COCCN(CCOC)C(=O)c1c[nH]c2ccc(S(=O)(=O)N(C)c3ccc(F)cc3)cc2c1=O the results were PPC-1+TRAIL kill 6.9, SENP8 block-1 -213.7, TRAIL sens C8 -22.1, SENP6 block 3.4, SENP8 block-2 -1.5 and SENP7 inh -1.3.
`NNc1nc2ccc(F)cc2s1` gave PPC-1+TRAIL kill 30.1, SENP8 block-1 2.0, TRAIL sens C8 8.4, SENP6 block 20.8, SENP8 block-2 11.5 and SENP7 inh 8.2.
Cc1ccc(C)c(NS(=O)(=O)c2cc(C(=O)N3CCc4ccccc4C3)ccc2Cl)c1 was read as PPC-1+TRAIL kill 17.9, SENP8 block-1 1.8, TRAIL sens C8 -2.0, SENP6 block -3.7, SENP8 block-2 -1.4 and SENP7 inh -18.6.
`O=C1CCC2(CC1)NC(=O)N(c1ccccc1)N2` gave PPC-1+TRAIL kill 13.0, SENP8 block-1 36.7*, TRAIL sens C8 -5.7, SENP6 block 2.8, SENP8 block-2 5.3, SENP7 inh 9.8 and SENP8 conf -6.8.
Cc1ccc2[nH]c(-c3cccc(F)c3)cc(=O)c2c1 was read as PPC-1+TRAIL kill 30.3, SENP8 block-1 -141.8, TRAIL sens C8 20.9, SENP6 block -9.0, SENP8 block-2 0.2 and SENP7 inh -2.5.
Screening CCN(CC)S(=O)(=O)c1ccc(/C=C/C(=O)Nc2ccc(N3CCOCC3)cc2)cc1 returned PPC-1+TRAIL kill -8.8, SENP8 block-1 42.1*, TRAIL sens C8 12.1, SENP6 block -3.6, SENP8 block-2 -7.7, SENP7 inh -2.3 and SENP8 conf 22.9.
For COc1ccc(CN2C(=NC(=O)C3CCCO3)SC3CS(=O)(=O)CC32)cc1OC (stereo not given) the results were SENP8 block-1 9.4, TRAIL sens C8 -8.0, SENP6 block 15.6, SENP8 block-2 2.8 and SENP7 inh 11.5.
Screening CCOc1ccc(N2C(=O)CC(n3nc(C)cc3C)C2=O)cc1 (stereo not given) returned PPC-1+TRAIL kill 5.1, SENP8 block-1 44.7*, TRAIL sens C8 9.5, SENP6 block -25.2, SENP8 block-2 -3.8, SENP7 inh -2.2 and SENP8 conf 5.0.
Screening CCOc1ccc(N=Cc2c(O)cc(C)oc2=O)cc1 returned PPC-1+TRAIL kill 13.0, SENP8 block-1 -32.5, TRAIL sens C8 -27.3, SENP6 block -18.0, SENP8 block-2 -30.2 and SENP7 inh -16.8.
Screening COc1cc(N(C(C)=O)c2ccc(O)c(C(=O)O)c2)c2ncccc2c1 returned SENP8 block-1 44.0*, TRAIL sens C8 0.6 and SENP8 conf 61.2*.
`O=c1oc2ccccc2nc1/C=C(O)/C=C/c1ccc(F)cc1` gave PPC-1+TRAIL kill 23.2, SENP8 block-1 47.2*, TRAIL sens C8 -4.3, SENP6 block 1.6, SENP8 block-2 -4.1, SENP7 inh 4.5 and SENP8 conf -3.3.
COC(=O)[C@@]1(Cc2ccc(OC)cc2)[C@H]2c3cc(C(=O)N4CCCC4)n(CCc4ccc(OC)c(Br)c4)c3C[C@H]2CN1C(=O)c1ccccc1 was read as SENP8 block-1 -16.1 and TRAIL sens C8 5.1.
`COc1ccc(NC(=O)Cc2ccccc2)cn1` gave PPC-1+TRAIL kill 2.9, SENP8 block-1 8.8, TRAIL sens C8 -0.6, SENP6 block 2.8, SENP8 block-2 6.9 and SENP7 inh -5.1.
COC(=O)c1cnc(Nc2cccc(C(F)(F)F)c2)c([N+](=O)[O-])c1 was read as PPC-1+TRAIL kill -0.9, SENP8 block-1 32.8*, TRAIL sens C8 -4.0, SENP6 block 1.3, SENP8 block-2 -0.4, SENP7 inh 2.5 and SENP8 conf 16.4.
`COc1ccc2c(c1)CCc1c(C(=O)NCCN3CCOCC3)noc1-2` gave PPC-1+TRAIL kill -22.1, SENP8 block-1 -7.1, TRAIL sens C8 5.3, SENP6 block 5.6, SENP8 block-2 5.0 and SENP7 inh 0.3.
For Nc1cc(N)cc(C(=O)c2ccccc2)c1 the results were SENP8 block-1 43.1*, TRAIL sens C8 0.6 and SENP8 conf 77.0*.
Cc1c(C(=O)N(C)C)sc(NC(=O)c2cc([N+](=O)[O-])cc([N+](=O)[O-])c2)c1C#N was read as PPC-1+TRAIL kill 19.5, SENP8 block-1 43.7*, TRAIL sens C8 -5.3, SENP6 block -1.7, SENP8 block-2 -2.9, SENP7 inh 8.0 and SENP8 conf 27.6.
O=C(CCC1CCCC1)N1CCN(C(=O)c2cccnc2)CC1 was read as PPC-1+TRAIL kill -4.1, SENP8 block-1 40.9*, TRAIL sens C8 11.4, SENP6 block -4.4, SENP8 block-2 -11.7, SENP7 inh -5.2 and SENP8 conf 10.5.
Screening COC(=O)[C@]1(C)CCC[C@@]2(C)C3CC[C@@]4(C)C[C@]3(CCC21)CC(=O)N4 (stereo not given in full) returned SENP8 block-1 3.7, TRAIL sens C8 -6.4, SENP6 block -17.5, SENP8 block-2 -7.7 and SENP7 inh -8.5.
Screening O=C(CN1C(=O)CSC1=O)N1CCc2ccccc2C1 returned PPC-1+TRAIL kill -2.9, SENP8 block-1 41.8*, TRAIL sens C8 5.8, SENP6 block 35.9, SENP8 block-2 -2.1, SENP7 inh 3.0 and SENP8 conf 62.9*.
Screening O=C1C(=O)N(CCN2CCOCC2)C(c2ccccc2F)/C1=C(\O)c1ccc(S(=O)(=O)N2CCOCC2)cc1 (stereo not given) returned SENP8 block-1 -24.2, TRAIL sens C8 -6.3, SENP6 block -1.5, SENP8 block-2 -7.0 and SENP7 inh -5.7.
CCCCS(=O)(=O)Nc1ccc(N2CCOCC2)c(S(=O)(=O)N2CCOCC2)c1 was read as SENP8 block-1 -22.1, TRAIL sens C8 17.8, SENP6 block 8.2, SENP8 block-2 -2.2 and SENP7 inh 5.0.
COc1ccc([C@H]2C[C@@H](O)[C@H](n3cc(COC(=O)c4ccccc4)nn3)CN2C(=O)c2cccs2)cc1 was read as SENP8 block-1 -0.2 and TRAIL sens C8 4.5.
